# Records with an inconclusive call do not appear. A call without a number means that no potency is given here. Calls of active or inactive are those of the source. The call rests on the fitted dose curve; in most records, active means well fitted activation curve with a large enough effect; inconclusive means small, poorly fitted or top-dose-only effect; inactive means flat fitted curve, though single readings scatter. *1 amine or outer side, *2 acyl side, *3 side chain or, on linkers, in order; H or OH if unused. Where a SMILES comes first, the peptide text is derived from it. [ ]: non-standard residue; d: D form. X7 = O=C([C@@H](CC(O)CCl)O[*:1])[*:2]; aIle = CC[C@@H](C)[C@H](N)C(=O)O; NMeV = CN[C@H](C(=O)O)C(C)C; NMeA = CN[C@@H](C)C(=O)O; βAla = NCCC(=O)O
# Test: Primary redox qHTS assay for identification of artifact compounds. (AID 1845223)
# Conditions: Amplex Red/HRP redox cycling with DTT, fluorescence; series mostly up to 53.8 µM
# Text: PI: Alexander Tropsha Ph.D.
# UNC Eshelman School of Pharmacy
# University of North Carolina, Chapel Hill, North Carolina
# Hits from high-throughput screening (HTS) of chemical libraries are often false positives due to their interference with the assay detection technology. In response to this problem, we generated the largest publicly available library of chemical liabilities and developed a free webtool to predict HTS artifacts, both of which are described herein. More specifically, we generated, curated, and integrated HTS datasets for thiol reactivity, redox activity, and luciferase (firefly and nano) activity. Using these curated datasets, we developed and validated several Quantitative Structure-Interference Relationship (QSIR) models to predict nuisance behavior. […] These models were employed for virtual profiling of the National Center for Advancing Translational Science's (NCATS) in-house library, and 256 compounds for each assay were selected for the experimental validation of nuisance behavior. The BA for these external predictions ranged from 58 to 78% for compounds within the applicability domains of the models. […] The models developed in this study, along with aggregation models previously developed by our group (SCAM Detective) were implemented in "Liability Predictor," an online tool which may be used as part of chemical library design or for triaging HTS hits. Both the models and the curated datasets are publicly available at https://liability.mml.unc.edu/.
# SEQUENCE No. (e.g., 1, 2, 3, etc.); […] (e.g., Cells, Incubation, Reagent, etc.); VALUE; DESCRIPTION.
# 1; Reagent; 3 uL; Amplex Red and HRP mixture.
# 2; Compounds and control; 16 nL; Kalypsis pin tool (Wako USA) equipped with a 1536-well pin head. […]
# 6; Detection; Fluorescence, ViewLux microplate reader, 525 nm excitation, 598 nm emission.
# NOTES (numbers refer to Sequence numbers above)
# 1. 3 uL of a mixture containing Amplex Red (25 uM final concentration) and horseradish peroxidase (HRP; 250 mU/mL final concentration) in assay buffer (HBSS) was dispensed into all wells of a 1536-well assay plate (solid-bottom black plate; Greiner Bio One, Monroe, NC).
# 2. A Wako Pin-tool (Wako Automation, Richmond, VA) was used to transfer 16 nL of compounds (consisting of 7-plates in qHTS format, final concentration range 18.3 nM to 114 uM) or control DA3003 (final concentration range 1.22 nM to 40 uM).
# 3. 15 min. incubation at room temperature protected from light.
# 4. 1 uL of DTT (prepared fresh; final concentration 250 uM) was dispensed for a final assay volume of 4 uL.
# 5. Plates were centrifuged (121xg, 15 seconds) and incubated for 30 minutes at room temperature protected from light.
# 6. Samples were read for fluorescence (Ex/Em = 525(20)/598(25) nm) on a ViewLux CCD imager (PerkinElmer). Data were normalized to DMSO (0% activity) and DA3003 (10 uM final concentration; 100% activity) and the resulting percent inhibition data were fitted to a 4-parameter Hill equation using NCATS in-house software.
SMILES,Potency,redox activity (% of DA3003)
N#Cc1ccc([C@H]2CCCC[C@H]2O)cc1C(F)(F)F,inactive,–
C/C=C(\C)C(=O)OC1C2C3(C)CCC(OC4CC(OC)C(OC5OC(C)C(O)C(OC)C5O)C(C)O4)CC3CCC23OC32CCC(C(C)=O)C2(C)C1OC(=O)/C(C)=C/C (stereo not given),–,18.3% [at 11.5 µM] (inactive)
CC(=O)OC[C@]12C[C@H](OC(=O)CC(C)C)C(C)=C[C@H]1O[C@@H]1[C@H](O)[C@@H](O)[C@@]2(C)[C@]12CO2,inactive,–
Cc1cccc(NC(=O)NC2N=C(c3ccccc3)c3ccccc3N(CC(=O)c3ccccc3C)C2=O)c1 (stereo not given),inactive,–
CC(=O)O[C@@H]1[C@@H](O)[C@H]2O[C@@H]3C=C(C)[C@@H](O)C[C@]3(CO)[C@]1(C)[C@]21CO1,inactive,–
C[C@@H]1CN(Cc2ccc(F)cc2)CCN1C(=O)COc1ccc(Cl)cc1NC(N)=O,inactive,–
N#CC(O[C@@H]1O[C@H](CO)[C@@H](O)[C@H](O)[C@H]1O)c1ccccc1 (stereo not given in full),inactive,–
CCCCN1[C@@H]2CC[C@H]1CC(OC(c1ccc(F)cc1)c1ccc(F)cc1)C2 (stereo not given in full),inactive,–
CC12Cc3cn[nH]c3C=C1CCC1C2CCC2(C)C1CCC2(C)O (stereo not given),inactive,–
CCOc1ccc(Oc2ccc(OCc3cc(F)ccc3F)cc2)c(N)c1,inactive,–
CCCCCn1cc(C(=O)c2cccc3ccccc23)c2ccccc21,inactive,–
C/C=C(\C)C(=O)OC1CC2C(CC=C3CC(OC4CC(OC)C(OC5CC(OC)C(OC6CC(OC)C(OC7CC(OC)C(O)C(C)O7)C(C)O6)C(C)O5)C(C)O4)CCC32C)C2(O)CCC(C(C)=O)C12C (stereo not given),–,4.9% [at 11.5 µM] (inactive)
C/C(=C\c1csc(C)n1)[C@@H]1C[C@@H]2O[C@@H]2CCC[C@H](C)[C@H](O)[C@@H](C)C(=O)C(C)(C)[C@@H](O)CC(=O)O1,inactive,–
CCC(C)(O)C1(C(=O)O)COC(=O)C1 (stereo not given),inactive,–
O=C1N[C@@H](Cc2ccccc2)CN2CCCC[C@@H]12,inactive,–
C[C@@H]1O[C@@H](OC2CCC3(C=O)C(CCC4C3CCC3(C)C(C5=CC(=O)OC5)C(O)CC43O)C2)[C@H](O)[C@H](O)[C@H]1O[C@@H]1O[C@H](CO)[C@@H](O)[C@H](O)[C@H]1O (stereo not given in full),inactive,–
CC(=O)N1N=C(c2ccc(N)cc2)c2cc3c(cc2C[C@H]1C)OCO3,inactive,–
C[C@@H]1C[C@@H](O)[C@]2(O)O[C@@H]3C[C@@]4(C=O)C(CC[C@@H]5C4CC[C@]4(C)[C@@](O)(C6=CC(=O)OC6)CC[C@]54O)C[C@H]3OC2O1 (stereo not given in full),inactive,–
CC(C)C(=O)O[C@H]1[C@@H]2[C@H](C)C(=O)O[C@@H]2C[C@@H](C)[C@@H]2C=CC(=O)[C@]21C,inactive,–
CC1=CC2/C=C(\C)CCCC(O)/C=C/C(=O)OC23C(=O)NC(CC(C)C)C3C1C (stereo not given),inactive,–

SMILES,Potency,redox activity (% of DA3003)
CCN1C[C@]2(COC)CC[C@H](O)[C@@]34C5C[C@@H]6[C@@H](OC)C[C@@](OC(C)=O)(C5[C@@H]6OC(C)=O)[C@H]([C@H](OC)C23)[C@@H]14 (stereo not given in full),inactive,–
C[N@@+]1(CC2CC2)CC[C@]23c4c5ccc(O)c4O[C@H]2C(=O)CC[C@@]3(O)[C@H]1C5,inactive,–
COC[C@]12CN(C)C3C4[C@H](OC)[C@H]1C3(C(OC)C[C@H]2O)[C@H]1C[C@@]2(O)[C@H](OC(=O)c3ccccc3)[C@@H]1[C@]4(O)[C@@H](O)[C@@H]2OC (stereo not given in full),inactive,–
CC(=O)OC[C@]12[C@H](OC(C)=O)C(=O)[C@@H]3[C@@H](O)[C@@]14O[C@@]3(C)COC(=O)c1cccnc1[C@@H](C)[C@H](C)C(=O)O[C@@H]([C@H](OC(C)=O)[C@@H]2OC(C)=O)[C@]4(C)O,inactive,–
C[C@]12CC[C@H](O)C[C@@H]1CC[C@@H]1[C@@H]2CC[C@]2(C)[C@@H](C3=CC(=O)OC3)CC[C@]12O,inactive,–
CC1CCCC(O)CCC/C=C/c2cc(O)cc(O)c2C(=O)O1 (stereo not given),inactive,–
C[C@@H](CN1CCC2(CC1)C(=O)NCN2c1cccc(F)c1)NC(=O)c1ccc(Br)cc1,inactive,–
O=C(NCCN1CCC2(CC1)C(=O)NCN2c1cccc(F)c1)c1ccc(F)c(F)c1,inactive,–
COCC(C(=O)OC1CC2CCC(C1)N2C)c1ccccc1 (stereo not given),inactive,–
CN(C(=O)CN1C(=O)COc2cc(Cl)c(Cl)cc21)[C@@H](CN1CCCC1)c1ccc(-c2cccc(C(N)=O)c2)cc1,inactive,–
Clc1ccc([C@]23CNC[C@H]2C3)cc1Cl,inactive,–
CNC(=O)c1cc(C#N)cc(C)c1NC(=O)c1cc(Br)nn1-c1ncccc1Cl,inactive,–
FC(F)(F)c1ccc(N2CCNCC2)nc1Cl,inactive,–
C[C@@H]1CCC/C=C/[C@H]2C[C@@H](O)C[C@@H]2[C@@H](O)/C=C/C(=O)O1,inactive,–
CC(=O)OC[C@]12C[C@H](OC(=O)CC(C)C)C(C)=C[C@H]1O[C@@H]1[C@H](O)[C@@H](OC(C)=O)[C@@]2(C)[C@@]12CO2,inactive,–
C=C1CC[C@H]2[C@@H](/C=C(\C)C(=O)[C@@]3(OC(C)=O)C[C@H](C)[C@H](OC(=O)c4ccccc4)[C@@H]3[C@H]1OC(C)=O)C2(C)C,inactive,–
COC1CCCC(C)OC(=O)Cc2cc(O)cc(O)c2C(=O)C1 (stereo not given),inactive,–
C[C@H]1C/C=C/[C@H]2[C@@H]3O[C@]3(C)[C@@H](C)[C@H]3[C@H](Cc4ccccc4)NC(=O)[C@]32OC(=O)O/C=C/[C@@](C)(O)C1=O,inactive,–
CC[C@@H](C)[C@@H]1NC(=O)[C@@H]2CCCN2C(=O)[C@@H](CC(O)CCl)OC(=O)CCNC(=O)[C@H](C)N(C)C(=O)[C@H](C(C)C)N(C)C1=O (stereo not given in full) (cyclo([NMeA][βAla][X7]P[aIle][NMeV])),inactive,–
C/C=C(/C)C(=O)O[C@H]1[C@@H]2[C@H](C)C(=O)O[C@@H]2C[C@@H](C)[C@@H]2C=CC(=O)[C@]21C,inactive,–

# Source: PubChem BioAssay (NCATS)
